# PubChem BioAssay AID588342 (National Center for Advancing Translational Sciences (NCATS), 2011)
# Hit rate of the full screen: of about 360,000 compounds, about 25,000 (6.9%) were called active. Not shown: some 9% with an inconclusive outcome. The call rests on the fitted dose curve; in most records, active means well fitted inhibition curve with a large enough effect; inconclusive means small, poorly fitted or top-dose-only effect; inactive means flat fitted curve, though single readings scatter. What follows is part of a selection rich in actives, with near analogues and random picks from the rest. A call without a number means that no potency is given here.
# Biological target: Luciferin 4-monooxygenase (Photinus pyralis) (UniProt P08659)
# Sequence (P08659 whole entry, looked up): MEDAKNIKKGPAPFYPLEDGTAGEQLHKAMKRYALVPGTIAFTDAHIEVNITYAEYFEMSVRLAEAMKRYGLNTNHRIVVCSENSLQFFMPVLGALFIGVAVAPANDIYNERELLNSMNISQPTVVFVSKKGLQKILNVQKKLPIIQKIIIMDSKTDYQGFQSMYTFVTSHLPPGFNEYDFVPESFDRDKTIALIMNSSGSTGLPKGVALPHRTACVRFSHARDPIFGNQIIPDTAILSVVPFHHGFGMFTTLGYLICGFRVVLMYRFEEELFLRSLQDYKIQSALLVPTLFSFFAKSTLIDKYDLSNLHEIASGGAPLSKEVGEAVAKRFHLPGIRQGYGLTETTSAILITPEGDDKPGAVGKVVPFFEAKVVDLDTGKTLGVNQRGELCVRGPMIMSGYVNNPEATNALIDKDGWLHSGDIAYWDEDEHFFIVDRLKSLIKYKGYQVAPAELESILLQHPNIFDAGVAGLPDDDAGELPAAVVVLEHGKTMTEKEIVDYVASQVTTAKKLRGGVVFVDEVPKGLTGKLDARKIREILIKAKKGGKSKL
# Assay: qHTS profiling assay for firefly luciferase inhibitor/activator using purifed enzyme and Km concentrations of substrates (counterscreen for miR-21 project); further: nearly all actives have a fitted effect of over 55% in size
# Settings: purified FLuc, luminescence inhibition; series mostly up to 57.5 µM
# From the text: MLPCN Grant: 1 R21 NS059478-01 (miR-21 grant) Assay Provider: NCGC NCGC Assay Overview: Firefly (Photinus pyralis) luciferase is one of the most commonly used transcriptional reporters for a number of reasons. It is considered one of the more dynamically responsive reporters -that is, responsive to changes in reporter transcription - as it requires no post-translational modifications and is enzymatically active directly after protein synthesis (Wood, 1998). Additionally, the half-life of the luciferase protein is short relative to other reporter-gene products (Wood, 1995). Whereas reporters with long half-lives potentially allow for increased signal due to accumulation of reporter-gene product, once accumulated in the cell, dynamic changes in reporter-gene expression may be difficult to detect(Fan and Wood, 2007; Almond et al., 2004). It has been shown that wild-type P. pyralis luciferase has a half-life of approximately […] hours in mammalian cells (Thompson et al., 1991). Firefly luciferase reporter-gene assays are also generally considered one of the most sensitive assay types (Wood, 1995; Wood, 1998). Although light produced in a bioluminescence reaction is of lower intensity than that produced during fluorescence emission, this is offset by little to no background light inherent to luminescent assays. Thus the luciferase reporter can be expressed at much lower levels than fluorescent proteins while still providing robust signal. # However, it was initially observed, in 1991, by Thompson et al., that compounds that resemble the substrates of firefly luciferase (FLuc) can act as competitive inhibitors of the enzyme, and that these compounds, upon interaction with luciferase in the cell, can actually stabilize the protein and increase its half-life. Accumulated intracellular FLuc protein can be measured as an increase in luminescence signal, upon addition of detection reagents (which contain high concentrations of FLuc substrates) commonly used in high-throughput screening. In cell-based reporter gene assays that use FLuc as the reporter gene to quantitate the potential influence of a given compound against the target biology, this apparent increase in luminescence can mistakenly be interpreted as identification of a compound that is active against the target of interest. This is the case for the miR-21 FLuc reporter gene assay used to identify inhibitors of the miR-21 pathway (PubChem AID 2289) - compounds of interest will inhibit miR-21 biogenesis/expression or activity, and are identified by causing an increase in luminescence, due to increased FLuc translation. However, FLuc inhibitory compounds that stabilize the FLuc protein will give an identical read-out, making it difficult to distinguish compounds that are active against the target from those active against FLuc. Previous profiling work to determine the prevalence of compounds that affect FLuc enzymatic activity (PubChem AID 411) identified that ~3% of the MLSMR library (then at ~72K) inhibited FLuc. […] Since the MLSMR had grown to ~350K compounds, and since it was expected that a significant percentage of compounds found active in the miR-21 FLuc assay would be FLuc inhibitors, the library was screened for activity against FLuc using a biochemical assay of purified FLuc and KM concentrations of FLuc substrates (D-luciferin and ATP).
# NCGC Assay Protocol Summary: Reagents: 50mM Tris acetate, pH 7.5; 10mM Mg acetate; 10uM D-luciferin (Sigma #L9504); 10uM ATP; 0.01% Tween-20; 0.05% BSA; 10nM P. pyralis luciferase (Sigma #L9506) Control compounds used were two known firefly luciferase inhibitors (compounds (2) and (5) in Auld et al., 2010), and DMSO. […]
row,SMILES,Potency
1,Cc1ccc(NC(=O)CCC(=O)c2ccc(Br)cc2)cc1,inactive
2,Cc1cc(C(F)(F)F)nc(SCC(=O)Nc2nccs2)n1,inactive
3,COCCNc1ncnc2c1c(-c1ccccc1)cn2-c1ccc(C)c(Cl)c1,inactive
4,CCOc1cc(C(=O)NCCc2csc3nc(-c4ccc(C)cc4)nn23)cc(OCC)c1OCC,inactive
5,Cc1ccccc1NC(=O)Cn1c(=O)n(CCc2ccccc2)c(=O)c2ccccc21,inactive
6,Cc1cc(C)nc(N2CCC(C(=O)Nc3ccc4c(c3)OCCO4)CC2)n1,inactive
7,Cc1ccccc1Nc1scc(-c2ccc(Br)cc2)[n+]1-c1ccccc1C,inactive
8,COc1ccc(CN2CCc3nc(Nc4ccccc4)ncc3C2)c(OC)c1OC,inactive
9,CCOC(=O)c1cc2c(=O)n3ccccc3nc2n(CCCOC)c1=NC(=O)C(C)(C)Oc1ccc(Cl)cc1,inactive
10,CCc1ccc(-n2nnc(-c3nc(-c4ccccc4)no3)c2C)cc1,2.13 µM (active)
11,O=C(CNCCC1=CCCCC1)Nc1ccccc1N1CCCCCC1,inactive
12,Cc1nnc(C)n1-c1ccc(C(=O)Nc2cccc(Br)c2)cc1,inactive
13,CN1CCN(C(=O)/C(=C\c2ccc3c(c2)OCO3)NC(=O)c2cccs2)CC1,inactive
14,CC(=O)N1c2ccc(S(=O)(=O)N3CCCCCC3)cc2CC1C(=O)NCc1ccccc1C (stereo not drawn),inactive
15,CCOC(=O)Cc1csc(NC(NC(=O)OCC)(C(F)(F)F)C(F)(F)F)n1,inactive
16,Cc1c(C(=O)OC(C)C)sc(NC(=O)c2cccnc2)c1C#N,6.75 µM (active)
17,Cc1cc(OC(C)C(=O)Nc2sc3c(c2C(N)=O)CCCC3)ccc1Cl (stereo not drawn),inactive
18,COc1ccc(NC(=O)N2CCC(Cc3ccccc3)CC2)cc1,15.1 µM (active)
19,O=C(CN1CCN(c2ccccn2)CC1)N1CCc2ccccc21,inactive
20,C=CCC(NC(=O)Cc1ccccc1)C(=O)NCCC (stereo not drawn),inactive
21,CCNC(=O)Cn1nc(C)n2c(cc3c(OC)cccc32)c1=O,inactive

row,SMILES,Potency
1,O=C(NCc1ccccc1)C1CCN(S(=O)(=O)c2ccc3[nH]c(=O)ccc3c2)CC1,inactive
2,COC(=O)C(NC(C)=O)(Nc1nc2c(s1)CCCC2)C(F)(F)F (stereo not drawn),inactive
3,Cc1ccc(COC(=O)CN2C(=O)NC3(CCCC3)C2=O)cc1,inactive
4,Cc1[nH]nc(-c2ccc(OCc3cnn(-c4ccccc4)c3)cc2O)c1Oc1ccc(Cl)cc1,inactive
5,O=C(NCC1CCCO1)c1cc2c(s1)CCCC2 (stereo not drawn),12 µM (active)
6,CC12CCC(=O)N1C(C(=O)Nc1ccc(F)c(F)c1F)CS2 (stereo not drawn),inactive
7,O=C(CSc1nccn1Cc1ccc(F)cc1)NCc1ccccc1,inactive
8,CCc1ccc(N(CC)C(=O)CCn2cnc3onc(-c4ccc(F)cc4)c3c2=O)cc1,inactive
9,Cc1ccccc1CNC(=O)CCc1cn(Cc2ccccc2C)c2ccccc12,inactive
10,COc1ccc(CCNc2nc(-c3ccc(F)cc3)cc(C(F)(F)F)n2)cc1OC,inactive
11,Cc1ccc(-n2nc(N)c3c(=O)oc(N(C)C)nc32)cc1,inactive
12,Cc1nc(-c2ccc([N+](=O)[O-])cc2)c(-c2ccccc2)o1,inactive
13,Cc1ccc(C(=O)CSc2nc3ccccc3c(=O)n2N)o1,12 µM (active)
14,CC(C)(C)c1ccc(C(=O)N2CCC(C(=O)N3CCCCC3)CC2)cc1,inactive
15,Cc1c(CC(=O)NCCCCCC(=O)O)c(=O)oc2cc3occ(-c4ccccc4)c3cc12,19 µM (active)
16,COc1cccc(C(=O)Nc2ccc(N3CCCC3)cc2)c1,4.26 µM (active)
17,CC(=O)N1CCc2cc(S(=O)(=O)NC(Cc3ccccc3)C(=O)NCc3ccc(C)cc3)ccc21 (stereo not drawn),inactive
18,Cc1cc(-c2ccccc2)n2nc(C)c(-c3ccccc3)c2n1,16.9 µM (active)
19,O=C(NCCc1ccccn1)c1cccnc1Oc1ccc(Cl)cc1,inactive
20,CCOC(=O)c1sc(NC(=O)CSc2n[nH]c(CC)n2)nc1C,inactive
21,Nc1c(N(Cc2ccco2)C(=O)c2cccc(F)c2)c(=O)[nH]c(=O)n1Cc1ccccc1,inactive

row,SMILES,Potency
1,COc1cc(NC(=O)CCn2nc(C)cc2C)cc(OC)c1OC,inactive
2,CCOc1ccc(C2C(C(=O)Nc3ccc(Cl)cc3)=C(C)Nc3nc(C(F)(F)F)nn32)cc1 (stereo not drawn),inactive
3,COc1ccc(OC)c(NC(=O)C2CCCN(S(=O)(=O)c3ccc4c(c3)CCCC(=O)N4)C2)c1 (stereo not drawn),inactive
4,O=C(NCc1cccs1)c1ccc2c(c1)ncn2C1CCCC1,19 µM (active)
5,Cc1cc(C(=O)COC(=O)C2CC2)c(C)n1-c1ccc(F)cc1,0.169 µM (active)
6,O=C(NCCCNC(=O)c1ccccc1Cl)c1cnccn1,inactive
7,Cn1nnnc1SCC(=O)N1CCN(Cc2ccccc2)CC1,inactive
8,CSc1nc(-c2ccccc2Cl)nc2c1Cc1c(CO)cnc(C)c1O2,inactive
9,O=C(Nc1ccccc1C(=O)NCC1CCCO1)c1ccccc1F (stereo not drawn),inactive
10,CCCCOc1ccc(C(=O)Nc2cccc(-c3nc4ccccc4o3)c2C)cc1,inactive
11,O=C(CSc1nnc(-c2ccc(NS(=O)(=O)c3ccccc3)cc2)o1)NCC1CCCO1 (stereo not drawn),inactive
12,O=C(N/N=C/c1ccc(Cl)c(Cl)c1)c1ccc2nc[nH]c2c1,13.5 µM (active)
13,Cc1nn(Cc2ccccc2)c(C)c1C(=O)N1CCN(CC(=O)Nc2ccccc2Cl)CC1,inactive
14,O=C(c1ccc(Cn2cc([N+](=O)[O-])cn2)o1)N1CCCC1,inactive
15,CS(=O)(=O)N1CCc2nc(-c3ccccc3)sc2C1,9.53 µM (active)
16,O=C(c1cc(-c2ccccc2O)on1)N1CCCC1,6.75 µM (active)
17,COc1ccc(-n2c(SCC(N)=O)nc3c(oc4ccccc43)c2=O)cc1,inactive
18,CC(C)CNc1ncnc2c1nnn2C,inactive
19,Cc1cc2ncn(CCCCOc3ccccc3)c2cc1C,inactive
20,Cc1ccc(C)c(NC(=O)C2CCCN(S(=O)(=O)c3cn(C)cn3)C2)c1 (stereo not drawn),inactive
21,O=C(CCS(=O)(=O)Cc1ccccc1)Nc1ccc2c(c1)OCCO2,inactive
